From PubChem BioAssay (NCI)
The panel holds about 79,000 compounds, 15% with a hit somewhere; the sample as a whole holds those more often. Cut-off read from the data, not from the text of the source: active = growth inhibition above about 70%; inactive = the rest.

Assays:
[1] = NCI Yeast Anticancer Drug Screen. Data for the rad50 strain (AID 155);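 note: 0% = growth of vehicle-only cultures of the same strain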; details: S. cerevisiae rad50 strain growth inhibition; at 50.0 µM; active compounds read high
Method in brief: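 Readout: growth inhibition relative to vehicle-treated cultures. Compound exposure was carried out in a genetically defined yeast strain deficient in DNA damage repair.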

[2] = NCI Yeast Anticancer Drug Screen. Data for the mec2-1 strain (AID 157); details: S. cerevisiae mec2-1 strain, at 50.0 µM, active compounds read high
Method in brief: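 Growth inhibition is read against vehicle-treated controls after compound exposure of the mec2-1 yeast strain, which is defective in DNA damage repair or cell cycle control.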

[3] = NCI Yeast Anticancer Drug Screen. Data for the sgs1 mgt1 strain (AID 161);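 note: 0% = growth of cultures given vehicle only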; details: S. cerevisiae sgs1 mgt1 strain, at 50.0 µM, active compounds read high
Method in brief: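 This yeast growth screen uses a strain with defined DNA-repair lesions; compound-treated growth is compared with vehicle-treated growth.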

[4] = NCI Yeast Anticancer Drug Screen. Data for the cln2 rad14 strain (AID 165);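 note: 0% = growth equal to vehicle treated cultures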; details: S. cerevisiae cln2 rad14 strain, at 50.0 µM, active compounds read high
Method in brief: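 Growth inhibition, relative to vehicle-treated controls, is the read-out. The test organism is a yeast strain with defined genetic alterations, cln2 rad14.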

[5] = NCI Yeast Anticancer Drug Screen. Data for the bub3 strain (AID 167); details: S. cerevisiae bub3 mutant strain, at 50.0 µM, active compounds read high
Method in brief: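 Readout: yeast growth inhibition, expressed relative to vehicle-only wells. The test organism is a mutant strain from a panel with lesions in DNA repair or checkpoint genes.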

[6] = NCI Yeast Anticancer Drug Screen. Data for the mlh1 rad18 strain (AID 175); details: S. cerevisiae mlh1 rad18 strain growth inhibition; at 50.0 µM; active compounds read high
Method in brief: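 Cells of a genetically altered yeast strain, deficient in DNA damage repair, were treated with compound. Their growth was then compared with that of vehicle-treated cultures to give inhibition.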

Measured: growth inhibition

COC1(OC)CCC2C1C1CCC(OC)(OC)C21 (stereo unspecified)
inactive: [1] 1.7% | [2] -3.35% | [3] 11.3% | [4] 8.75% | [5] 3.4% | [6] -17.4%

CC(=O)Nc1ccc[n+](C)c1
inactive: [1] 0.65% | [2] 17.9% | [3] -6.9% | [4] -3.3% | [5] 33.3% | [6] -1.95%

Nc1ccccc1CO
inactive: [1] 3% | [2] 2.4% | [3] 2.25% | [4] -0.05% | [5] -4.65% | [6] 7.1%

O=C1c2ccccc2C(=O)N1CCc1ncc[nH]1
inactive: [1] 1.45% | [2] 17% | [3] 0.15% | [4] -23.9% | [5] 6.3% | [6] 2.9%

Cc1ccc(S(=O)(=O)OC(c2ccc(C(OS(=O)(=O)c3ccc(C)cc3)(C(F)(F)F)C(F)(F)F)cc2)(C(F)(F)F)C(F)(F)F)cc1
inactive: [1] 4.45% | [2] 6.65% | [3] -17.8% | [4] 10.8% | [5] 4.4% | [6] 4.7%

O=S1c2ccccc2N=C(c2cccc3ccccc23)CC1c1cccc2ccccc12 (stereo unspecified)
inactive: [1] 56.4% | [2] 38.8% | [3] 52.5% | [4] 23.8% | [5] 58.1% | [6] 41%

COc1ccccc1NC(=O)C1=C(C)NC(C)=C(C(=O)Nc2ccccc2OC)C1c1c(Cl)cccc1Cl
inactive: [1] 15.6% | [2] 3.75% | [3] -11.8% | [4] -6.05% | [5] 0.2% | [6] 26.6%

CCCCCc1ccccc1OCC1CO1 (stereo unspecified)
inactive: [1] 6.75% | [2] -9.15% | [3] -17.6% | [4] 11.6% | [5] 5.1% | [6] 27.2%

CCCn1c(=S)[nH]c2c(=O)n(C)c(=O)n(C)c21
inactive: [1] -3.55% | [2] -8.9% | [3] -0.45% | [4] -17.8% | [5] -4.85% | [6] 5.65%

O=c1[nH]cnc2ccccc12
inactive: [1] 39% | [2] -1.55% | [3] 0.2% | [4] -7.3% | [5] 16.6% | [6] 14.7%

COc1cc(C(=O)NN(C)C)cc(OC)c1OC
inactive: [1] 13.5% | [2] 0.65% | [3] -9.95% | [4] 10.8% | [5] -7.95% | [6] -18.5%

Nc1ccc(Cl)cc1Br
inactive: [1] 6.35% | [2] 22.4% | [3] -6.5% | [4] 5.5% | [5] -7.05% | [6] 8.6%

O=C(O)C=C(CBr)CBr
inactive: [1] 11.5% | [2] -3% | [3] -1.25% | [4] -24.1% | [5] 14.1% | [6] 9.05%

Nc1nc(N)nc(-c2cc(Br)c(N)c(Br)c2)n1
inactive: [1] -2.55% | [2] -7.45% | [3] 0.95% | [4] 34.6% | [5] 3.3% | [6] -8.25%

CC(C)C1CCC(O)CC1 (stereo unspecified)
inactive: [1] -14.5% | [2] 1.9% | [3] -3.55% | [4] -32.2% | [5] 10.3% | [6] 9.05%

COc1cc(C)c(OC)c(C/C=C(\C)CC2=C(CC(C)(C)O)C(=O)[C@]3(C)CCC[C@]3(C)C2)c1
inactive: [1] 33.6% | [2] 25.8% | [3] 13.7% | [4] 4.35% | [5] 16.5% | [6] 12.4%

CCCCS(=O)(=O)CCCCCCl
inactive: [1] 1.55% | [2] -2.95% | [3] -6.25% | [4] -13.5% | [5] -6.45% | [6] 9.55%

O=C(COc1ccc(Cl)cc1)Nc1ccc(I)cc1
inactive: [1] 0.05% | [2] -4.85% | [3] 0.6% | [4] -5.15% | [5] -1.45% | [6] 6.45%

Cc1cc(C)c(C(=O)CC(C)C)c(C)c1
inactive: [1] -8.15% | [2] -3% | [3] 4.2% | [4] 24.6% | [5] -3.45% | [6] -4.2%

CC1S(=O)(=O)OCCCOS1(=O)=O
inactive: [1] -22.8% | [2] -19.2% | [3] -9.95% | [4] -13.2% | [5] -2.45% | [6] -17.6%

CC(=O)Cc1ccc2[nH]c(C)cc(=O)c2c1
inactive: [1] -2.15% | [2] 5.25% | [3] -0.2% | [4] -34.4% | [5] -7.15% | [6] 4.55%
